In the library only some 2% were active in any assay of this set; here they are far more common.
EP2 modulator: modulates human prostaglandin E2 receptor EP2 signaling; induction, % at 25 µM; EP2-expressing cells, cAMP HTRF FRET, PGE2 co-stimulation; P43116; 0.83% of 260,000 active; AID 940;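 active means compounds whose cAMP rise, as percent of the full-agonist control response, exceeds 60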;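 further: rat C6 glioma line stably carrying human EP2 under a CMV promoter; the protocol text gives 20 µM as final concentration; 100% = response of wells given 1 µM PGE2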
Target sequence (P43116 whole entry, looked up): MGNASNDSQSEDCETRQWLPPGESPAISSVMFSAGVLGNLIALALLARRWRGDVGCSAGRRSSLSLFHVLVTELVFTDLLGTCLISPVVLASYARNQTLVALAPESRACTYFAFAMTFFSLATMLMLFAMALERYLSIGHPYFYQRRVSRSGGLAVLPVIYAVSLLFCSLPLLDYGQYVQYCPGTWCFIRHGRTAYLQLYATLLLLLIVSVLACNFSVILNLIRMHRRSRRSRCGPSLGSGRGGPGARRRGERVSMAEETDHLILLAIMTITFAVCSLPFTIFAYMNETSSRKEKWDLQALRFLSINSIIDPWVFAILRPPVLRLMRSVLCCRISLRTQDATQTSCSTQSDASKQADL
EP2 antag: inhibitors of human EP2 prostaglandin E2 receptor | P43116 | C6 glioma cells expressing human EP2, cAMP TR-FRET; cells stimulated with saturating PGE2 | inhibition, % at 25 µM | 0.52% of 260,000 active;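 active means percent inhibition above 40 after rounding to a whole number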;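 further: rat C6 glioma host cells with rolipram phosphodiesterase inhibitor present; the protocol text gives 20 µM as final concentration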
CHT allo act: allosterically activates the human high affinity choline transporter. Q9GZV3. CHT-expressing cells, membrane potential dye, choline EC20; stronger effect = higher value; LV-AA mutant CHT in HEK293 cells. B-score at 10 µM. 0.49% of 310,000 active. AID 488977;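 active means initial fluorescence not abnormally high and integrated response B-score, plate-corrected, over 3 SD above library mean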
CHT block: inhibits the human high affinity choline transporter | Q9GZV3 | CHT-expressing cells, membrane potential dye, choline response; stronger effect = lower value | B-score at 10 µM | 0.86% of 310,000 active | AID 488975;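 active means B-score over 3 SD under the library average, and starting fluorescence ratio not unusually high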;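 further: choline stimulus applied at its EC90 after an EC20 pre-addition; B-score computed on integrated fluorescence ratio after choline addition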
CHT inh conf: confirmation of human choline transporter CHT inhibitors; shares compounds with CHT block; CHT-expressing cells, choline membrane potential dye; LV-to-AA substituted CHT, HEK293 cells; CHT activity remaining % of control (stronger effect = lower value), % at 10 µM; 70% of 2,400 active; AID 493221;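 active means choline transporter activity left, mean of duplicates at 10 µM, below buffer-only control mean minus 3 SD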;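 further: depolarization triggered by choline at its EC90 following an EC20 pre-addition; 0% = hemicholinium-3 full block and 100% = buffer-only control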
HEK293 MPD ctr: counter-screen for CHT inhibitors: effect in parental HEK293 cells | shares compounds with CHT block | membrane potential dye, choline response; active = decrease or increase beyond buffer ±3SD | membrane potential ratio readout (active if shifted either direction beyond buffer ±3SD; no single direction) at 10 µM | 4% of 2,400 active | AID 493222;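 further: parental cells lack the transporter so any hit is non-specific; ratio is peak minus trough fluorescence over baseline after EC90 choline challenge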
The depositor's hits bear a star; i = inactive; / = not tested or not shown.

SMILES	EP2 modulator	EP2 antag	CHT allo act	CHT block	CHT inh conf	HEK293 MPD ctr
O=C(NCCCn1ccnc1)c1cn(-c2ccccc2)nc1-c1ccc(F)cc1	8	2	i	-6.9*	36%*	i
CN(C)c1ccc(-c2nnn(CC(=O)N3CCCCCC3)n2)cc1	-41	8	/	/	/	/
O=C(NCc1ccc(Cl)cc1)c1ccc(CNc2c(N3CCCC3)c(=O)c2=O)cc1	-22	3	i	-6.2*	i	i
CC1CCc2nc(NC(=O)CN3CCOCC3)sc2C1 (stereo unspecified)	8	6	i	i	/	/
COc1ccc(C2(NS(=O)(=O)c3ccc4c(c3)oc(=O)n4C(C)C)CC2)cc1	-59	0	/	/	/	/
O=C(O)/C=C\c1ccccc1Oc1cccc(Cl)c1	22	8	i	i	/	/
Cc1ccc(/C=C2\SC(=S)N(c3c(C)n(C)n(-c4ccccc4)c3=O)C2=O)cc1	18	12	i	-5.4*	60%*	i
O=C(CCN1CCOCC1)c1ccc2c(c1)OCCO2	5	9	i	-5.2*	i	i
CN1CCN(c2ccc([N+](=O)[O-])cc2C(=O)N2CCOCC2)CC1	/	/	i	i	/	/
CCOC(=O)N1CCN(c2ncnc3c2[nH]c2ccc(F)cc23)CC1	-25	17	i	i	/	/
Cc1ccc(OCC(=O)Nc2sc3c(c2C#N)CCCC3)cc1Cl	-22	10	/	/	/	/
Nc1nc(Cl)nc2c1ncn2[C@@H]1O[C@H](CO)[C@@H](O)[C@H]1O	13	15	i	-5.8*	39%*	i
CCN1CCCC1CNC(=O)c1cc2c(C)nc3ccccc3c2o1 (stereo unspecified)	/	6	i	i	/	/
O=C(COC(=O)C1(c2ccccc2F)CCCC1)N1CCN(C(=O)c2ccco2)CC1	10	4	i	-5.4*	68%*	i
N#CC1=C(N)SC(N)=C(C#N)C1c1ccc(O)cc1	9	17	/	/	/	/
COC(=O)Cn1nc(C(c2ccccc2)c2ccccc2)oc1=O	24	/	/	/	/	/
COCCNC(=O)CN1C(=O)C(C(C)C)Oc2ccc(C)cc21 (stereo unspecified)	-41	11	/	/	/	/
NC(=O)CCCn1c(C(=O)c2cc(Cl)c(N)c(Cl)c2)c2ccc([N+](=O)[O-])cc2[n+]1[O-]	/	/	i	-8.8*	17%*	i
NCCCn1c(C(=O)c2ccc(Cl)cc2)c2ccc(C(F)(F)F)cc2[n+]1[O-]	/	/	i	-5.1*	31%*	2.2*
CC(C)c1ccc(S(=O)(=O)N2CCC(C(=O)NCC3(N(C)C)CCCCC3)CC2)cc1	/	/	i	-6.1*	22%*	i
CCN1C(=O)N(c2ccc(C(C)=O)cc2)S(=O)(=O)c2ccccc21	/	/	i	i	/	/
COc1ccc(CCN2C(=O)CSC2c2ccc(OC)c(OC)c2)cc1OC (stereo unspecified)	-53	16	i	i	/	/
CCn1cncc1CN(Cc1ccc(C)o1)C1CC(C)(C)NC(C)(C)C1	-21	9	/	/	/	/
CCOC(=O)c1cnc(SCC(=O)NC2CCCCC2)nc1N	22	6	/	/	/	/
Cc1ccc(NC(=S)NNC(=O)c2ccccc2O)c(C)c1	-12	3	i	-8.2*	i	i
SMILES	EP2 modulator	EP2 antag	CHT allo act	CHT block	CHT inh conf	HEK293 MPD ctr
Cc1cccc(OCCOC(=O)c2c(-c3ccccc3)noc2C)c1	/	/	i	-5.4*	i	i
CC(=O)Nc1ccc(CN(Cc2ccc(F)cc2)CC2CCCO2)cc1 (stereo unspecified)	25	4	/	/	/	/
CCc1nnc(NC(=O)CSc2nnc(-c3ccccc3OC)n2-c2ccccc2)s1	32	9	i	-5.5*	41%*	i
O=C(OC(C(=O)NCC1CCCO1)c1ccccc1F)c1cccs1 (stereo unspecified)	-4	13	/	/	/	/
Cc1cc(C)n2c(SCC(=O)NC3CCCCC3C)nnc2n1 (stereo unspecified)	21	9	i	-5.4*	70%*	i
Cc1ccc(Sc2ncccc2NC(=O)c2ccccc2Cl)cc1	-16	7	i	-5*	i	i
CN(C)C1(CN=Cc2cc(Cl)cc([N+](=O)[O-])c2O)CCCCC1	/	/	i	-6.3*	36%*	i
Cc1ccccc1CN(CCCn1ccnc1)Cc1coc2ccccc2c1=O	12	3	/	/	/	/
CCn1c(COc2ccc(OC)cc2)nnc1SCC(=O)Nc1nccs1	-19	2	/	/	/	/
O=C(OCCCOc1ccc(F)cc1)c1ccc(O)cc1O	/	/	i	-6*	49%*	i
O=[N+]([O-])c1cccc(S(=O)(=O)Nc2ccc(Cc3ccncc3)cc2)c1	0	5	i	-6.1*	59%*	i
Cc1ccc2c(c1)N(Cc1ccc3c(c1)OCO3)C(=O)C(C)O2 (stereo unspecified)	59	2	i	i	/	/
CN(C)CCCn1c(=O)n(C2CCCCC2)c(=O)c2c3c(sc21)CCCCC3	/	/	i	-8*	36%*	i
O=C(N/N=C/c1cccc(Oc2ccccc2)c1)c1cccc(Br)c1	-12	8	i	i	/	/
COc1cccc(/C=C2\SC(=S)N(NS(=O)(=O)c3ccccc3)C2=O)c1OC	/	/	i	-5.7*	44%*	i
O=C(CSc1nnc(COc2cccc3cccnc23)o1)c1ccccc1	-72	8	/	/	/	/
O=C1OCCC1Sc1nc(-c2ccccc2)cs1 (stereo unspecified)	10	11	i	-9.1*	39%*	i
NC(=O)CC(NC(=O)c1ccc(Br)cc1)c1ccc(N2CCCCCCC2)c([N+](=O)[O-])c1 (stereo unspecified)	/	/	i	-5.3*	65%*	i
Cc1sc2ncnc(NCc3ccco3)c2c1C	-18	/	i	-5.4*	65%*	i
CN(Cc1ccccc1)S(=O)(=O)c1ccc2[nH]cc(C(=O)NCC3CCCO3)c(=O)c2c1 (stereo unspecified)	-25	/	i	-10*	43%*	i
CC(=O)c1ccc(N2CCN(C(=O)C3CCCN(c4ncnc5c4nc4n5CCCCC4)C3)CC2)cc1 (stereo unspecified)	/	/	i	-5.9*	32%*	i
CCCc1cc(NCC2CCCO2)n2c(nc3ccccc32)c1C#N (stereo unspecified)	6	6	i	-6.9*	43%*	i
CC(C)c1nc2ccccc2c2nn(CC(=O)N3CCCC3)c(=O)n12	-11	/	/	/	/	/
